# Only some compounds are listed: those with a hit (about 5% of all), similar ones and a draw of the others.
# SENP8 block-1: blocks human SENP8 cleavage of Nedd8 substrate; recombinant SENP8, Nedd8 substrate fluorescence; Q96LD8; AID 602440; actives 0.64% (n = 360,000); inhibition, % at 20 µM; in the data active = inhibition mostly above about 40%, no sharp cut-off; inactive = mostly below about 27%
# Target sequence (Q96LD8 whole entry, looked up): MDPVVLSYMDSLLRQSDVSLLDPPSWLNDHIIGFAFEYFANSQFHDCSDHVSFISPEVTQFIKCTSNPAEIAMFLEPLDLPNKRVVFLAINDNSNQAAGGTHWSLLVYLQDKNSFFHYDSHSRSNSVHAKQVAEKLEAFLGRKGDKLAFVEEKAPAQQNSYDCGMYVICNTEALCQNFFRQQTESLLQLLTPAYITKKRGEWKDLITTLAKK
# SENP8 block-2: SENP8 protease inhibition; actives 1.2% (n = 330,000); inhibition, % at 10 µM; purified SENP8, Z-RLRGG-aminoluciferin cleavage, luminescence; Q96LD8; in the data active = inhibition above about 50%
# AHR activator: activates the human aryl hydrocarbon receptor | AHR-responsive luciferase reporter cells, luminescence | activation, % at 5 µM | actives 2.5% (n = 320,000); in the data active = activation above about 47%
# SENP7 inh: SENP7 protease inhibition | Q9BQF6 | recombinant SENP7, Z-RLRGG-aminoluciferin luminescence, 40 min | inhibition, % at 5 µM | actives 1.5% (n = 330,000) | AID 434973;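 active = inhibition above about 50% at the single test dose, limit read from the data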
# SENP6 inh: SENP6 protease inhibition; Q9GZR1; Recombinant SENP6 catalytic domain, aminoluciferin luminescence; inhibition, % at 10 µM; actives 1.8% (n = 330,000);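 active = inhibition above about 50% at the single tested dose, limit read from the data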
# EBI2 antag: blocks human EBI2 receptor beta-arrestin signaling. inhibition, % at 5 µM. P32249. EBI2 beta-arrestin recruitment, luminescence, 7a,25-OHC stimulated. actives 0.81% (n = 360,000). AID 651636; in the data active = inhibition above about 38%;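 also: enzyme fragment complementation signal reports receptor beta-arrestin coupling in cells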
# SENP8 confirm: human SENP8 inhibition, confirmed; actives 40% (n = 6,200); AID 488912; shares compounds with SENP7 inh; Recombinant SENP8, Z-RLRGG-aminoluciferin luminescence, 60 min; inhibition, % at 12.5 µM;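 active = mean inhibition across replicates above about 50%, limit read from the data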
# SENP6 confirm: confirmation of human SENP6 protease inhibitors. recombinant SENP6, Z-RLRGG-aminoluciferin luminescence. actives 58% (n = 6,200). inhibition, % at 12.5 µM. shares compounds with SENP7 inh. AID 488915
# SENP7 conf: human SENP7 inhibition, confirmed. shares compounds with SENP7 inh. recombinant SENP7, Z-RLRGG-aminoluciferin luminescence, 40 min. inhibition, % at 12.5 µM. actives 69% (n = 6,200). AID 488917
# Casp3 select: selectivity test for SENP inhibitors: human caspase-3 inhibition. shares compounds with SENP7 inh. purified caspase-3, Z-DEVD-aminoluciferin luminescence, 60 min. inhibition, % at 12.5 µM. actives 60% (n = 6,200). AID 488918;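 active = mean inhibition above about 50%, limit read from the data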
# Target sequence (P42574 28-227 limits assumed): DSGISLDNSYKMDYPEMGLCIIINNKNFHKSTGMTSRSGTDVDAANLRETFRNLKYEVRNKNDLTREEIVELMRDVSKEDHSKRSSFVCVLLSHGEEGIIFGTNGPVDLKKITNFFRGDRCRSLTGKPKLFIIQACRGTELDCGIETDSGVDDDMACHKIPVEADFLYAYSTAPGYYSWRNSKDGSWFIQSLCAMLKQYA
# Luc interf: luminescence interference (SENP counter-screen); shares compounds with SENP7 inh; inhibition, % at 12.5 µM; actives 39% (n = 6,200); Pre-incubated SENP8/Z-RLRGG-aminoluciferin, luciferase luminescence interference; AID 488919;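 active = mean inhibition above about 50% when retested at one dose, limit read from the data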
# Numbers stand for hits; i = inactive; nt = no result shown.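 The calls were made as follows, unless noted: active = mean inhibition above about 50% in the one-dose retest (limit read from the data); inactive = the rest.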
SMILES,SENP8 block-1,SENP8 block-2,AHR activator,SENP7 inh,SENP6 inh,EBI2 antag,SENP8 confirm,SENP6 confirm,SENP7 conf,Casp3 select,Luc interf
Cn1nnc2c(NCc3ccco3)nccc21,i,i,i,i,i,i,nt,nt,nt,nt,nt
Cn1c(=O)c(-[n+]2ccccc2)c([O-])c2ccccc21,i,i,i,i,i,i,nt,nt,nt,nt,nt
Cc1cc(NC(=O)CN2C(=O)[C@@H]3[C@H](C2=O)[C@@H]2C[C@H]3C(Br)C2Br)no1 (some centres not stated),i,i,i,i,i,i,nt,nt,nt,nt,nt
COc1cccc(NC(=O)c2cnn(-c3ccccc3)c2C)c1,i,78,i,85,82,i,i,85,98,89,86
N#Cc1cccc2c1-c1ccccc1/C2=N/NC(N)=O,i,i,i,i,i,i,nt,nt,nt,nt,nt
Cc1ccc(Nc2nc(-c3ccccc3)cs2)nc1,i,91,nt,89,i,i,85,97,102,84,72
Cn1c(N)c(C(=O)COC(=O)CNS(=O)(=O)c2cccc(Cl)c2)c(=O)n(C)c1=O,i,i,i,i,i,i,nt,nt,nt,nt,nt
CC(=O)c1sc(Nc2ccc(Oc3ccccc3)cc2)nc1C,i,nt,nt,nt,nt,i,nt,nt,nt,nt,nt
COc1cc(OC)cc(C(=O)Nc2ccc3nc4n(c(=O)c3c2)CCCCC4)c1,i,80,i,83,81,i,87,86,98,88,55
Cc1ccc(N2CCN(S(=O)(=O)N3CCOCC3)CC2)cc1C,i,i,i,i,i,i,nt,nt,nt,nt,nt
Cc1ccc(C(=O)O)c(C(=O)Nc2nc3ccccc3s2)c1,i,67,i,i,69,i,90,91,100,95,76
O=c1cc(-c2ccccc2)[nH]c2nc3ccccc3n12,i,88,i,98,88,i,i,64,64,72,i
COC(=O)C(Cc1c[nH]c2ccccc12)NC(=O)c1cccc(S(=O)(=O)N2CCCCC2)c1 (configuration not stated),i,i,i,i,i,i,nt,nt,nt,nt,nt
O=C1C(=C2SCCCS2)CC/C1=C\c1ccc(F)cc1,i,96,i,99,95,i,i,68,63,84,i
C#CCN1C(=O)S/C(=C\c2ccc(-c3ccc(Cl)c(C(=O)O)c3)o2)C1=O,i,i,i,i,70,i,74,74,82,i,i
CSc1ccccc1OCc1cc(C(=O)N2CCCC(C)C2)no1 (configuration not stated),i,i,i,i,i,i,nt,nt,nt,nt,nt
Cc1cccc2cc(C(c3nnnn3CC3CCCO3)N3CCc4ccccc4C3)c(=O)[nH]c12 (configuration not stated),nt,i,i,i,67,nt,i,i,i,i,i
COc1ccc(/C=C2\Oc3ccccc3C2=O)cc1,i,92,i,97,93,i,i,94,101,94,88
O=C1CC(c2nc3ccccc3[nH]2)CN1c1ccccc1 (configuration not stated),i,i,i,i,i,i,nt,nt,nt,nt,nt
COc1ccccc1OCC(=O)Nc1ccccn1,i,77.8,i,85.7,82.3,i,77.7,74.1,93.7,93.4,81.1
Cc1ccc(-c2nnn(CC(=O)N(c3ccccc3)C(C(=O)NCC3CCCO3)c3cccs3)n2)o1 (configuration not stated),i,i,i,i,i,i,nt,nt,nt,nt,nt
CCOC(=O)[C@]12CCCC=C1N(Cc1ccco1)C(=O)[C@H](CC(=O)N1CCC(c3ccccc3)CC1)C2,i,nt,nt,nt,nt,i,nt,nt,nt,nt,nt

# Screening data (PubChem)
